# Activity calls are given as the source filed them. How the source made its calls: active means hit-call score of the fitted dose curve at least 0.9, where 1 is the maximum; inactive means score below 0.9.
# Read-out: Bcl-2 (BID) gene, BID (gene 637)
# Test: LTEA_HepaRG_BID: Life Technologies and Expression Analysis (LTEA) Assay for Bcl-2 (BID) gene using HepaRG (AID 2283476)
# Details: mRNA level, 48 h; actives raise or lower the signal
# Description: LTEA_HepaRG is a cell based, multiplexed-readout assay that uses HepaRG, a human liver cell line, with measurements taken at 48 hours after chemical dosing on a 96-well plate.LTEA_HepaRG_BID is one of 102 assay component(s) measured in the LTEA HepaRG cell culture assay. It is a marker of Cell proliferation, survival, death.Data from the assay component LTEA_HepaRG_BID was analyzed into 1 endpoint. This assay endpoint, LTEA_HepaRG_BID, was analyzed with bidirectional fitting relative to DMSO as the negative control and baseline of activity. Using a type of inducible reporter, measures of mRNA induction for gain or loss-of-signal activity can be used to understand regulation of transcription factor activity. To generalize the intended target to other relatable targets, this assay endpoint is annotated to the cell cycle intended target family, where the subfamily is Cell proliferation, survival, death.
# A total of 1060 chemcials from the ToxCast library were tested in eight-point concentration-response experiments. Cell culture and cytotoxicity assays were conducted at Thermo Fisher Scientific's Custom Services facility (Madison, WI). A single lot of human HepaRG cells (Thermo Fisher Scientific, Frederick, MD) was used for the cell culture experiments. 96-well format collagen type I coated plates of human HepaRG cells were prepared using established methods. Briefly, cryopreserved HepaRG cells were thawed, plated at a density of approximately 100,000 cells/well in HepaRG Thaw, Plate, and General Purpose media (HPRG770, Thermo Fisher Scientific), and incubated for 48 hours. 0.5% DMSO was selected as vehicle control to balance the requisite need of DMSO in HepaRG cultures to maintain differentiation (for example, baseline metabolism, proportions of hepatocytes vs. cholangiocytes), while enabling further hepatic receptor pathway activation (for example, PXR and CAR) in response to chemical exposure. 48 hours after plating, the culture medium was replaced with HepaRG Serum-Free Incudtion Media. Cells were exposed to each test chemical in duplicate and maintained in CO2 incubators for another 48 hours. Chemical plates were thawed to room temperature and 200x concentrations of treatment groups were prepared. 8-point conentration-reponse curves were made with the highest exposure at 100 uM, followed by half-log dilutions, all in 0.5% DMSO. Each test plate contained variouse controls, induction positive controls (1mM phenobarbital), cytotoxicity positive controls ([…] aflatoxin B1), vehicle controls (0.5% DMSO), and total lysis controls (0.5% DMSO). Cell morphology images were taken using an Essen IncuCyte FLR automated microscope, with six 96-well plates imaged in about 24 minutes. Images were captured and exported and JPEG files. Spent culture media was transfered to black-well plates for the LDH assay, and remaining media was sorted at -80 C for later use. Cells were treated with RLT buffer and frozen until shipped for gene expression analysis. Total RNA was isolated from the cell suspension in 75 uL of Buffer RLT (Qiagen, Germantown, MD 20874) by Quintiles/Expression Analysis (Durham, NC) using a custom isolation procedure. Total RNA from each plate well was transferred to a preamplification plate. Fluidigm's 96.96 Dynamic ArrayTM (Fluidigm, Amsterdam, the Netherlands) technology was used for gene expression analyses by quantitative reverse transcription polymerase chain reaction (qRT-PCR, performed by Quintiles/Expression Analysis, Durham, NC)89. Standard TaqManTM Assays (Applied Biosystems/ThermoFisher Scientific, Foster City, CA) were used to assess the expression of 93 genes selected based on their selectivity and sensitivity to important hepatic receptors known to be modulated by environmental chemicals; importance in human hepatocyte functionality; and hepatotoxicity. […]
SMILES,outcome,AC50
CCOC(=O)C(C)Oc1ccc(Oc2nc3ccc(Cl)cc3o2)cc1 (stereo not given),inactive,
CCCCC(CC)CN1C(=O)C2C3C=CC(C3)C2C1=O (stereo not given),inactive,
CN(C)C(=O)Nc1ccc(Cl)c(Cl)c1,inactive,
CCCCCCC(C)OC(=O)COc1nc(F)c(Cl)c(N)c1Cl (stereo not given),inactive,
COC(=O)c1ccc(I)cc1S(=O)(=O)NC(=O)Nc1nc(C)nc(OC)n1,inactive,
c1ccc(Nc2ccccc2)cc1,inactive,
CCN(Cc1c(F)cccc1Cl)c1c([N+](=O)[O-])cc(C(F)(F)F)cc1[N+](=O)[O-],inactive,
CCCCOCCOCCOCc1cc2c(cc1CCC)OCO2,inactive,
CSC(=O)c1cccc2nnsc12,inactive,
C=CCOC(Cn1ccnc1)c1ccc(Cl)cc1Cl (stereo not given),inactive,
COc1c(Cl)ccc(Cl)c1C(=O)O,inactive,
C[C@]12C[C@H](O)[C@H]3[C@@H](CCC4=CC(=O)CC[C@@]43C)[C@@H]1CC[C@@H]2C(=O)CO,inactive,
CCCCOC(=O)[C@@H](C)Oc1ccc(Oc2ccc(C(F)(F)F)cn2)cc1,inactive,
CCCCC(CC)COC(=O)c1ccccc1C(=O)O (stereo not given),inactive,
C#CCOC(=O)[C@@H](C)Oc1ccc(Oc2ncc(Cl)cc2F)cc1,inactive,
CCOC(=O)NCCOc1ccc(Oc2ccccc2)cc1,inactive,
CC(C)(c1ccc(O)cc1)c1ccc(O)cc1,inactive,
COC(=O)CSc1cc(N=c2sc(=O)n3n2CCCC3)c(F)cc1Cl,inactive,
CCN(CC)C(=O)c1cccc(C)c1,inactive,
O=C(Nc1ccc([N+](=O)[O-])cc1Cl)c1cc(Cl)ccc1O,inactive,

SMILES,outcome,AC50
CC(C)(C)[C@@H](O)[C@@H](Cc1ccc(Cl)cc1)n1cncn1,inactive,
CCC(C)OC(=O)N1CCCCC1CCO (stereo not given),inactive,
N#CSCSc1nc2ccccc2s1,inactive,
COC(=O)c1ccccc1C(=O)O,inactive,
O=C(c1ccccc1)C1CCCCC1,inactive,
CCOC(=O)C(C)Oc1ccc(Oc2cnc3cc(Cl)ccc3n2)cc1 (stereo not given),inactive,
CCCCCOC(=O)COc1cc(N2C(=O)C3=C(CCCC3)C2=O)c(F)cc1Cl,inactive,
O=C(c1ccc(O)cc1O)c1ccc(O)cc1O,inactive,
CCCOC(=O)c1ccc(C(=O)OCCC)nc1,inactive,
CCSC(=O)N(CC(C)C)CC(C)C,inactive,
O=C(O)c1ccccc1,inactive,
CC(=O)[C@H]1CC[C@H]2[C@@H]3CCC4=CC(=O)CC[C@]4(C)[C@H]3CC[C@]12C,inactive,
CCOC(=O)COc1cc(-n2ncc(C(F)(F)F)c(C)c2=O)c(F)cc1Cl,inactive,
c1ccc2[nH]c(-c3cscn3)nc2c1,inactive,
C#C[C@]1(O)CC[C@H]2[C@@H]3CCC4=CC(=O)CC[C@@H]4[C@H]3CC[C@@]21CC,inactive,
Oc1ccc(C(c2ccc(O)cc2)C(Cl)(Cl)Cl)cc1,,84.8 µM (active)
CCCN(CCC)c1c([N+](=O)[O-])cc(C(F)(F)F)c(N)c1[N+](=O)[O-],inactive,
Cc1nn(C)c(Oc2ccccc2)c1C=NOCc1ccc(C(=O)OC(C)(C)C)cc1,inactive,
CCNc1nc(N)nc(Cl)n1,inactive,
CC1(C)C(C=C(Cl)Cl)C1C(=O)OCc1cccc(Oc2ccccc2)c1 (stereo not given),inactive,
